What is called AC50 is the concentration giving half of the maximal activity seen.

A short description of assay [1]: ACEA_ER_80hr: ACEA Biosciences xCELLigence Real-Time Cell Analysis on Estrogen Receptor Agonism for Proliferation (AID 2282667; active = hit-call score of the fitted dose curve at least 0.9, where 1 is the maximum). The settings on record: T47D proliferation, impedance (xCELLigence), 80 h. The method in brief:
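T47D human breast cells were seeded on electrode plates, monitored overnight, then exposed continuously to compounds in eight-point 1:4 dilutions from 100 uM (max 0.5% DMSO). Impedance-based growth was read at 80 h, fitted upward relative to DMSO.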

Assay [2] can be described thus: ATG_CRE_CIS: Attagene CIS-FACTORIAL HepG2 Assay for human cAMP Responsive Element (CRE) binding protein 3 (AID 2282926). Particulars: HepG2 CRE cis-reporter, Attagene multiplexed mRNA; actives raise or lower the signal. The method in brief: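 HepG2 cells transiently transfected with a multiplexed reporter library (CRE-driven unit among them) were dosed for 24 h. Reporter mRNA was quantified by RT-PCR, fluorescent labelling, HpaI digestion and capillary electrophoresis, with bidirectional fitting against DMSO baseline.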

Assay [3] deals with CCAAT/enhancer-binding protein beta (Homo sapiens) (UniProt P17676). The experiment in a line: ATG_C_EBP_CIS: Attagene CIS-FACTORIAL HepG2 Assay for human CCAAT/Enhancer Binding Protein (C/EBP) beta (AID 2282927). Particulars: HepG2 Attagene cis-factorial transcription factor reporter; actives raise or lower the signal. Summed up: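 Endogenous transcription factor activity in human liver HepG2 cells is inferred from induction of a CEBPB-linked reporter mRNA. Exposure lasts 24 h; activity is fitted in both directions relative to DMSO.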
Sequence of CCAAT/enhancer-binding protein beta (Homo sapiens) (P17676 whole entry, looked up): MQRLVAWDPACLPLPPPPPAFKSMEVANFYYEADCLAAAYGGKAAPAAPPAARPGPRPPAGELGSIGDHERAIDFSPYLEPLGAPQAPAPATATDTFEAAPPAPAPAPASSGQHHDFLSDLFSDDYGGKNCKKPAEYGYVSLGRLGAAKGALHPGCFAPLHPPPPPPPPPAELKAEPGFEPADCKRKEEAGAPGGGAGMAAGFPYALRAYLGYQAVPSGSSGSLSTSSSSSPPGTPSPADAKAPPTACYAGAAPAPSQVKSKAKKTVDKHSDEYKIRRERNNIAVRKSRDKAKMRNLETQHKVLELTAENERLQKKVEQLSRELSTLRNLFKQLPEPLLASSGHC

Assay [4] can be described thus: ATG_CMV_CIS: Attagene CIS-FACTORIAL HepG2 Assay for human CMV (Internal Marker) (AID 2282928).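 Note: endpoint acts as a background internal control marker rather than a target.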 Particulars: HepG2 CMV promoter reporter, transcription factor profiling; actives raise or lower the signal. The method in brief:
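Cell system: HepG2, transiently transfected multiple reporter units under cis promoters. Exposure: 24 h. Detection: RT-PCR, FAM labeling, HpaI digestion, capillary electrophoresis. Analysis: bidirectional, DMSO baseline.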

A short description of assay [5]: ATG_DR4_LXR_CIS: Attagene CIS-FACTORIAL HepG2 Assay for human Liver X Receptor (LXR), DR4 submotif (AID 2282929). Particulars: HepG2 Attagene DR4 cis-reporter, mRNA transcription; actives raise or lower the signal. The method in brief: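 Fluorescence intensity of labelled reporter cDNA fragments, separated by capillary electrophoresis, gives the signal. HepG2 cells bearing cis-regulated reporter constructs were treated 24 h; activity fitted bidirectionally relative to DMSO negative control.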

For assay [6], the target named is Aryl hydrocarbon receptor (Homo sapiens) (UniProt P35869). The assay is described as follows: ATG_Ahr_CIS: Attagene CIS-FACTORIAL HepG2 Assay for human Aryl Hydrocarbon Receptor (Ahr) (AID 2282930). The settings on record: HepG2 AhR cis-factorial reporter transcription; actives raise or lower the signal. The method in brief: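 Transient MRTU transfection of HepG2 → 24 h compound exposure → total RNA, oligo(dT) RT → PCR, 6-FAM extension, HpaI cut → CE fluorescence. DMSO = baseline; bidirectional curve fit.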
Sequence of Aryl hydrocarbon receptor (Homo sapiens) (P35869 whole entry, looked up): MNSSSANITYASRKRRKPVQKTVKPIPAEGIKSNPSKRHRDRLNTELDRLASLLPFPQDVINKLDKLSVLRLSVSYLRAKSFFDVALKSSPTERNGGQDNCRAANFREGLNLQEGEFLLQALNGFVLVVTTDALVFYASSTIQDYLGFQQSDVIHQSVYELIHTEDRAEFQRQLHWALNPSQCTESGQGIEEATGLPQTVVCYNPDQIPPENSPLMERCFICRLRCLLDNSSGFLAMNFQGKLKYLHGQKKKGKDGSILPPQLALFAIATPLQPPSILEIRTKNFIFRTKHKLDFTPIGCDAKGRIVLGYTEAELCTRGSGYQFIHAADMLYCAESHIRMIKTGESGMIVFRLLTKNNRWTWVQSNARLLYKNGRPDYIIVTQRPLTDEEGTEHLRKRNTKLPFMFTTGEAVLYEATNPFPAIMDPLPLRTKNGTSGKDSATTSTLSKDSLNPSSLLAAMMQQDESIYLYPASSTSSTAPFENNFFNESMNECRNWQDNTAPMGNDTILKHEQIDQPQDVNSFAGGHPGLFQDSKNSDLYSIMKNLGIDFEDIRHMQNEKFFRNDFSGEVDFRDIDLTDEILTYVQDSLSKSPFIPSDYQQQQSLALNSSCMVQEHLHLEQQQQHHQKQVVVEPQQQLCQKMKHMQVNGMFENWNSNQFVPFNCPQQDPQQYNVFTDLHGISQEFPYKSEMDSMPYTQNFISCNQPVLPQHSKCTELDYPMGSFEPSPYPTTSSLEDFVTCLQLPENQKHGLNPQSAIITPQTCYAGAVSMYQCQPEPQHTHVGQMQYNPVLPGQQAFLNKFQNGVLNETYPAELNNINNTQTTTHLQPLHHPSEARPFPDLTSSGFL

Assay [7] is described as follows: ATG_AP_2_CIS: Attagene CIS-FACTORIAL HepG2 Assay for human Activator Protein 2 (AP-2) (AID 2282932). The settings on record: HepG2 AP-2 cis-reporter, Attagene transcription factor profiling; actives raise or lower the signal. The method in brief: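 HepG2, transient MRTU transfection, cis-regulated reporters; 24 h compound exposure; RNA isolated, RT-PCR, 6-FAM labelling, HpaI digest, CE fluorescence. DMSO = negative control/baseline, bidirectional fit.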

Assay [8] in a line: ATG_BRE_CIS: Attagene CIS-FACTORIAL HepG2 Assay for human Bone Morphogenetic Protein (BMP) Response Element (BRE) (AID 2282933). The settings on record: HepG2 BMP response element reporter, Attagene transcription factor profiling; actives raise or lower the signal. Summed up:
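HepG2 cells transiently transfected with multiplexed cis-element reporter units were dosed with chemical for 24 h. Reporter mRNA was measured by RT-PCR with fluorescent labelling, HpaI digestion and capillary electrophoresis; bidirectional fitting relative to DMSO.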

Assay [9] deals with Retinoic acid receptor alpha (Homo sapiens) (UniProt P10276). The experiment in a line: ATG_DR5_RAR_CIS: Attagene CIS-FACTORIAL HepG2 Assay for human Retinoic Acid Receptor Alpha (RARE), DR5 submotif (AID 2282934). The settings on record: HepG2 Attagene cis-factorial RARE DR5 reporter, mRNA; actives raise or lower the signal. Summed up:
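Transient MRTU transfection of HepG2; 24 h compound treatment; TriZol RNA, oligo(dT) RT, PCR, FAM labelling, capillary electrophoresis. Bidirectional fit vs DMSO. Endogenous TF activity at DR5 RARE.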

The target in assay [10] is Transcription factor E2F1 (Homo sapiens) (UniProt Q01094). The experiment in a line: ATG_E2F_CIS: Attagene CIS-FACTORIAL HepG2 Assay for human E2F Transcription Factor 1 (AID 2282935). The settings on record: HepG2 Attagene cis-reporter, E2F reporter RNA transcripts; actives raise or lower the signal. The method in brief: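 Cis-element reporter mRNA induction in transiently transfected HepG2, 24 h exposure. Activity fitted in both directions relative to DMSO negative control.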
Sequence of Transcription factor E2F1 (Homo sapiens) (Q01094 whole entry, looked up): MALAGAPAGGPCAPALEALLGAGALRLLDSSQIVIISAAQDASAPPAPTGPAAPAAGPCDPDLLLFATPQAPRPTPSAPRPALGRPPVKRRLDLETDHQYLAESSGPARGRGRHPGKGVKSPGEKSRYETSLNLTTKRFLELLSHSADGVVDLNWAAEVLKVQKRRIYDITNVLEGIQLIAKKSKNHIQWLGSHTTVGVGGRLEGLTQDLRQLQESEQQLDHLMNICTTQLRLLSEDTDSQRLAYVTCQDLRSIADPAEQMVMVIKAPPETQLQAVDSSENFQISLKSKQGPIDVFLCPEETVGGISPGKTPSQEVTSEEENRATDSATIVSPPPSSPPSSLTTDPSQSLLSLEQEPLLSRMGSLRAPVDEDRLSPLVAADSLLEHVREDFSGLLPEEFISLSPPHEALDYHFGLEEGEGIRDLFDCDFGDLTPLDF

A short description of assay [11]: ATG_E_Box_CIS: Attagene CIS-FACTORIAL HepG2 Assay for human Enhancer Box (E-box) (AID 2282936). The settings on record: HepG2 E-box cis-reporter transcription, actives raise or lower the signal. Summed up:
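Cells: HepG2 (human liver), transient MRTU transfection. Exposure 24 h. RNA → oligo(dT) RT → PCR → 6-FAM label → HpaI → CE. Activity fitted both directions relative to DMSO.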

The nature of assay [12]: ATG_EGR_CIS: Attagene CIS-FACTORIAL HepG2 Assay for human Early Growth Response 1 (EGR1) (AID 2282938). Particulars: HepG2 Attagene CIS-FACTORIAL EGR reporter mRNA; actives raise or lower the signal. Summed up:
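Activity is taken as induction or loss of reporter mRNA versus DMSO, fitted bidirectionally. Transcripts from cis-regulated reporter units in transiently transfected HepG2 were measured after 24 h by RT-PCR with capillary electrophoresis.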

A short description of assay [13]: ATG_M_19_CIS: Attagene CIS-FACTORIAL HepG2 Assay for M19 Transcription Factor (Internal Marker) (AID 2282939). Particulars: HepG2 Attagene CIS-FACTORIAL M19 internal marker reporter; actives raise or lower the signal. Summed up: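 HepG2 cells transiently transfected with cis-regulated multiple reporter transcription units were dosed for 24 h; reporter mRNA was quantified by RT-PCR, 6-FAM primer-extension labelling, HpaI digestion and capillary electrophoresis, with bidirectional fitting against DMSO baseline.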

The nature of assay [14]: ATG_ERE_CIS: Attagene CIS-FACTORIAL HepG2 Assay for Estrogen Response Element (ERE) (AID 2282940). Particulars: HepG2 ERE cis-reporter, Attagene RNA transcript; actives raise or lower the signal. Summed up:
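HepG2 cells transiently transfected with cis-promoter-driven multiplexed reporter transcription units report endogenous TF activity. After 24 h compound exposure, reporter mRNA is quantified by RT-PCR with capillary electrophoresis fluorescence; bidirectional fitting versus DMSO baseline.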

Assay [15] addresses Hepatocyte nuclear factor 3-beta (Homo sapiens) (UniProt Q9Y261). The assay is described as follows: ATG_FoxA2_CIS: Attagene CIS-FACTORIAL HepG2 Assay for human Forkhead box A2 (FOXA2) (AID 2282942). The settings on record: HepG2 cis-reporter transcription factor activity, 24 h; actives raise or lower the signal. The method in brief:
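Reporter transcript induction is measured by fluorescence after capillary electrophoresis of RT-PCR products from HepG2 cells exposed 24 h. Cis-regulated reporter units report endogenous factor activity; curves fitted both directions against DMSO.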

A short description of assay [16]: ATG_FoxO_CIS: Attagene CIS-FACTORIAL HepG2 Assay for human Forkhead box O (FoxO) (AID 2282943). Particulars: HepG2 Attagene cis-reporter, FoxO element, mRNA; actives raise or lower the signal. Summed up:
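HepG2, transient MRTU transfection (cis element, endogenous TFs). Dose 24 h. TriZol RNA → oligo(dT) RT → PCR → 6-FAM primer extension → HpaI cut → CE. Gain/loss vs DMSO.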

A short description of assay [17]: ATG_GATA_CIS: Attagene CIS-FACTORIAL HepG2 Assay for human GATA Binding Protein (AID 2282944). The settings on record: HepG2 GATA cis-element reporter, Attagene multiplex mRNA; actives raise or lower the signal. The method in brief:
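HepG2 cells transiently transfected with multiplexed cis-element reporter units reflecting endogenous transcription factor activity; reporter mRNA measured after 24 h dosing by RT-PCR, 6-FAM labeling, HpaI digestion and capillary electrophoresis. Bidirectional fitting versus DMSO baseline.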

Assay [18] is described as follows: ATG_AP_1_CIS: Attagene CIS-FACTORIAL HepG2 Assay for human Activator Protein 1 (AP-1) (AID 2282931). Particulars: HepG2 Attagene cis-factorial AP-1 reporter mRNA; actives raise or lower the signal. Summed up: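 Multiplexed HepG2 reporter assay, 24 h dosing. mRNA induction detected by RT-PCR plus capillary electrophoresis. Activity fitted in both directions against DMSO.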

A short description of assay [19]: ATG_M_61_CIS: Attagene CIS-FACTORIAL HepG2 Assay for M61 Transcription Factor (Internal Marker) (AID 2282937). The settings on record: HepG2 Attagene CIS-FACTORIAL M61 internal marker reporter; actives raise or lower the signal. Summed up:
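Endogenous transcription factor activity in HepG2 is read through transiently transfected cis-element reporter units. After 24 h dosing, RNA undergoes reverse transcription, PCR and primer extension with 6-FAM before capillary electrophoresis; DMSO-referenced bidirectional fit.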

The nature of assay [20]: ATG_Ets_CIS: Attagene CIS-FACTORIAL HepG2 Assay for human Erythroblast Transformation Specific (ETS) (AID 2282941). Particulars: HepG2 ETS cis-reporter transcription, actives raise or lower the signal. Summed up: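 After transient cis-reporter transfection, HepG2 cells receive test chemical for 24 h. Reporter mRNA levels, measured by RT-PCR and capillary electrophoresis fluorescence, are analysed bidirectionally relative to the DMSO baseline.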

Inconclusive results are not listed. The source made the active and inactive calls. Rule for the calls, unless noted: active = hit-call score of the fitted dose curve at least 0.9, where 1 is the maximum; inactive = score below 0.9.

Sequence of Hepatocyte nuclear factor 3-beta (Homo sapiens) (Q9Y261 whole entry, looked up): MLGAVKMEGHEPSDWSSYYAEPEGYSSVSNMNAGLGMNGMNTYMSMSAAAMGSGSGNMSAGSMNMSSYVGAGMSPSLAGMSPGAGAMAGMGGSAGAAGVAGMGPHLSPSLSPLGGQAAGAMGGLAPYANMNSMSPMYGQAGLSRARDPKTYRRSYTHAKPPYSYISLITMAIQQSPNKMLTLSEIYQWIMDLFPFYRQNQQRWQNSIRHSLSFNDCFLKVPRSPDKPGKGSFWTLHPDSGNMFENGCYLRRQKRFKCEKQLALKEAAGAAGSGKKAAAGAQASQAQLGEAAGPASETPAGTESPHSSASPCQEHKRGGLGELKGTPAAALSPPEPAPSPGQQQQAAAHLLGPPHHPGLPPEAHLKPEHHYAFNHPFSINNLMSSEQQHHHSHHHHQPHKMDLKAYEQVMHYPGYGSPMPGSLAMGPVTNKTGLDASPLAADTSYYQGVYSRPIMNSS
Sequence of Retinoic acid receptor alpha (Homo sapiens) (P10276 whole entry, looked up): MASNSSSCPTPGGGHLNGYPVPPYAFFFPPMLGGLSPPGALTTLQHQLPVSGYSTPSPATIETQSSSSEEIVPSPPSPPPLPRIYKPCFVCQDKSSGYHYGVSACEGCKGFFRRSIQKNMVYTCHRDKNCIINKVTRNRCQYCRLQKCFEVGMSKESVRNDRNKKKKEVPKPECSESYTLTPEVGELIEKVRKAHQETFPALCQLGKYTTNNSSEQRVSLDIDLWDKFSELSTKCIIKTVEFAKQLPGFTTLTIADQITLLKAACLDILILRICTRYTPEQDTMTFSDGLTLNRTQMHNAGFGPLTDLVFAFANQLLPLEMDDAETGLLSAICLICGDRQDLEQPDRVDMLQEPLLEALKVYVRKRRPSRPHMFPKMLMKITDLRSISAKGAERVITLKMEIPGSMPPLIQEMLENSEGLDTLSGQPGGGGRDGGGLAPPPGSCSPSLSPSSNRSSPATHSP

Consider `COc1ccccc1C=O`, for which the compound was classed as inactive in [1], in [2], in assay [3], in [4], in [5] and in assay [6]. For the same compound, the compound was called inactive in [7], in assay [8], in [9], in assay [10], in [11] and in assay [12]. Further, the compound was called inactive in assay [13], in assay [14], in assay [15], in assay [16] and in [17].

On to `CCCCOC(=O)C(C)O` (centres undefined), for which the compound was classed as inactive in [1], in assay [2], in assay [3], in [4], in assay [5] and in assay [18]. Moreover, the compound was called inactive in assay [7], in assay [8], in assay [9], in [10], in [11] and in [19]. Further, the compound was classed as inactive in [12], in assay [13], in [15], in assay [16] and in assay [17].

`O=C(O)C(F)(F)C(F)(F)C(F)(F)OC(F)(F)F`: the result in assay [1], in assay [2], in assay [3], in assay [4], in assay [5] and in assay [6] was inactive. Further, the outcome in assay [18], in assay [8], in [9], in [10], in [11] and in [19] was inactive. Besides, the result in [12], in [13], in assay [20], in assay [15], in [16] and in [17] was inactive.

As to `O=C(O)CCC(F)(F)C(F)(F)C(F)(F)F`, the call in assay [1], in [2], in assay [3], in [4], in assay [5] and in assay [18] was inactive. For the same compound, the compound was called inactive in [8], in assay [9], in [10], in assay [11], in assay [19] and in [12]. For the same compound, the result in assay [20], in [15] and in [16] was inactive.

On to `Cc1ccc([N+](=O)[O-])c(C)c1`, for which the AC50 in assay [1] was 22.4 µM (active). The compound was classed as inactive in assay [2], in assay [3], in [4], in assay [5], in [18] and in assay [8]. Moreover, the outcome in [9], in assay [10], in [11], in assay [19], in assay [12] and in assay [13] was inactive. Also, the result in assay [14], in assay [20], in assay [15] and in [16] was inactive.

For `FC(F)(F)C(F)(F)C(F)(F)CC1CO1` (centres undefined), the call in [1], in [2], in [3], in [4], in assay [5] and in [6] was inactive. Further, the outcome in assay [7], in [8], in assay [9], in assay [10], in [11] and in [19] was inactive. The outcome in assay [12], in assay [13], in [14], in [15], in assay [16] and in assay [17] was inactive.

`CCCCCCCCCCCCCCCCC`: the AC50 in assay [1] was 10.5 µM (active); in assay [14], 25.6 µM (active). Further, the compound was classed as inactive in assay [2], in assay [3], in assay [4], in assay [5], in assay [6] and in [7]. Also, the compound was classed as inactive in assay [8], in assay [9], in assay [10], in assay [11], in assay [12] and in [13]. In addition, the outcome in assay [15], in assay [16] and in assay [17] was inactive.

The record behind these values is PubChem BioAssay (EPA / NIEHS).
